The subject of this assay is MDA-MB-468 breast. Kind of assay: NCI-60 one-dose screen, 48 h (100 = growth as untreated, 0 = no growth, -100 = all killed). The settings on record: 10 µM unless noted.

The structures appear in SMILES notation. This is part of a sample that, as a whole, favours compounds with a hit. Of some 83,000 tested, about 20% had one in any assay.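 96-well plates, one dose, 48 hours. Percent growth reported; active if below 10.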 Values without a mark were called inactive. The source made the active and inactive calls.

Regarding `Cc1cc(C(=O)O)c(C)cc1C(=O)O`, the growth is 96.6%. On to `CCn1c(-c2cc3c([nH]c4ccccc43)c(-c3cccc(O)c3)n2)n[nH]c1=S`, for which the growth was 16.1%. With `COc1cc2nccc(Oc3ccc(NC(=O)C4(C(=O)Nc5ccc(F)cc5)CC4)cc3)c2cc1OC`, the growth was 33.6%. The value for `Cc1cc(O)c(C2=NN(c3ccc(S(N)(=O)=O)cc3)C(c3ccc(Cl)cc3)C2)c(C)c1Cl` (stereo not given) was 43.7%; that for `CCOC(=O)C(C)C(C)(O)c1ccccc1` (stereo not given) was 96.3%.

`CC1=C(C)C(=O)C(Nc2ccc(C)cc2)=C(Br)C1=O`: the growth was -4.77% (active). Consider `Cn1ccnc1C(=O)/C=C/c1ccc(NC(=O)Nc2ccc(F)cc2)cc1`, for which the growth was 6.47% (active). As to `Brc1ccc(-n2cc(-c3nn[nH]n3)c(-c3cccs3)n2)cc1`, the growth was 92.4%. For `CCCCc1ccc(NC(=O)N(CCCl)N=O)cc1`, the growth was 91.4%. With `Nc1ccn(C2OC(F)(CO)C(O)C2F)c(=O)n1` (stereo not given), the growth was 76.2%.

On to `CCOC(=O)c1cc(C(=O)c2cc(OC)c(OC)c(OC)c2)n2ccc(-c3ccncc3)cc12`, for which the growth is 99.1%. Consider `CCOC(=O)c1c2c(n3cccc(F)c13)C(=O)c1ncccc1C2=O`, for which the growth was 39.6%. The value for `CCOC(=O)CSc1nc2sc3c(c2c(=O)n1-c1ccc([N+](=O)[O-])cc1)CCCCC3` was 56.6%. With `CN(C)CCC(CCN(C)C)(C(=O)O)c1ccccc1`, the growth was 102%. The value for `CCOC(OCC)C(=O)c1ccccc1` was 102%; that for `COc1cc(CN)ccc1O` was 99.7%; that for `Cn1cc(-c2csc(-c3c[nH]c4ncccc34)n2)c2cc(Br)cnc21` was 15.4%. For `CCOC(=O)C1=C(C(=O)OCC)N(c2cc(OC)c(OC)c(OC)c2)C(N)=C(C#N)C1c1cc(=O)[nH]c2ccccc12` (stereo not given), the growth is 92%. The value for `Cc1ccc(N=CNN=C(N)N)cc1` was 100%; that for `NS(=O)(=O)c1cc2c(cc1Cl)NC=NS2(=O)=O` was 108%. The value for `N#Cc1c(N)nnn1Cc1cc(=O)oc2ccc(O)cc12` was 101%; that for `CN[C@@H](C)C(=O)N[C@H]1CCS[C@H]2CC(C)(C)[C@@H](C(=O)N[C@H]3c4ccccc4C[C@H]3OCC#CC#CCO[C@@H]3Cc4ccccc4[C@@H]3NC(=O)[C@H]3N4C(=O)[C@@H](NC(=O)[C@H](C)NC)CCS[C@H]4CC3(C)C)N2C1=O` was 19.3%; that for `CCCCCO/N=C\c1c2c(O)c3c(O)c(C)c4c(c3c1O)C(=O)C(C)(O/C=C\C(OC)C(C)C(OC(C)=O)C(C)C(O)C(C)C(O)C(C)/C=C\C=C(\C)C(=O)N2)O4` (stereo not given) was 0.538% (active). The value for `C=C1C(=O)O[C@H]2[C@H]1CC/C(COC(=O)c1ccc(Cl)nc1)=C\CC[C@@]1(C)O[C@@H]21` was -25.1% (active); that for `O=C(Nc1ccccc1)P(=O)(O)c1ccccc1` was 94.3%. On to `COc1ccc2nc(-c3ccc(Cl)cc3)cc(-c3nnc(SC/C(=N\O)c4ccccc4)n3-c3ccccc3)c2c1`, for which the growth was 60.4%. The value for `COc1cc(F)c(/C=C/c2cc(/C=C/c3cc(OC)c(OC)cc3F)n(-c3cc(F)cc(F)c3)n2)cc1OC` was -37.6% (active). With `O=C1CC(c2ccc3c(c2)OCO3)c2ncn(-c3ccc(Cl)cc3)c2N1` (stereo not given), the growth was 13%.

For `Cc1ccc2c(c1)nc(C)n2-c1ncnc2c1CC(C)c1cc(O)ccc1N2C` (stereo not given), the growth was 10%. As for `N=c1c2c(=O)n3c(nc2nc2sc4ccc(Cl)cc4n12)-c1ccccc1Sc1ccccc1-3`, the growth was 24.3%. The value for `C=CCNc1nnc(C)s1` was 104%; that for `OCCN1CCN(CCCN2c3ccccc3Sc3ccc(Cl)cc32)CC1` was 25.3%. For the compound `COc1cccc(C2C(C#N)=C(N)Oc3cc(N)ccc32)c1` (stereo not given), the growth is -22.2% (active).

In the case of `N#CC1C(=O)NC(c2ccccc2[N+](=O)[O-])c2sc3c(F)cccc3c21` (stereo not given), the growth was -49% (active). For the compound `O=c1[nH]c2c(s1)CCCC2CN1CCCCC1` (stereo not given), the growth is 109%. The value for `O=C(CCCCC1CCSS1)Nc1ncnc2n[nH]c(-c3ccc(Oc4ccccc4)cc3)c12` (stereo not given) was 95.9%.

As for `COc1ccc(/C=C/C(c2cc(OC)c(OC)c(OC)c2)n2cncn2)cc1O` (stereo not given), the growth is 8.27% (active). As for `O=C1/C(=C/c2ccccc2Cl)CCc2ccccc21`, the growth is 101%. The value for `CC(C)CSc1ncnc2nc[nH]c12` was 104%. For `NC1[C@H]2CN(c3cnc(C(=O)Nc4cc(F)cc5cccnc45)cn3)C[C@@H]12` (stereo not given in full), the growth is 3.36% (active). Turning to `Cn1nc(C(F)(F)F)c(-c2cc(C(F)(F)F)cc(C(F)(F)F)c2)c1-c1ccc(OCc2ccc(Cl)cc2)cc1O`, the growth was -5% (active). Consider `O=C(Nc1cccnc1Nc1ccccc1)c1cn(Cc2cccc(Oc3ccccc3)c2)nn1`, for which the growth is 69.9%.

For the compound `C=C1C(=O)O[C@H]2[C@H]1CC/C(COC(=O)NCc1ccc(OC)c(OC)c1)=C\CC[C@@]1(C)O[C@@H]21`, the growth is 24.3%. With `CN1C2CCC1CN(c1cnc(C(=O)Nc3cc(F)cc4cccnc34)cn1)C2`, the growth is 13.1%. `C=C1CC[C@@H]2[C@](C)(COC(C)=O)[C@H](OC(C)=O)CC[C@@]2(C)[C@@H]1CC(NCc1ccccc1)C1=CCOC1=O` (stereo not given in full): the growth is 22.9%. The value for `Clc1cccc(Nc2ncnc3ccc(-c4cncc(-n5cnnn5)c4)cc23)c1` was -31.6% (active). The value for `Cc1cc(C)c(N2C(=O)CC(Sc3ccccc3N)C2=O)c(C)c1` (stereo not given) was 45.6%; that for `Clc1ccc2c(c1)N(CCCN1CCCC1)c1ccccc1S2` was 16.4%. Take `COc1cc(Cl)cc(-c2nn(-c3cccc(NC(=O)Nc4cccc(C(F)(F)F)c4)c3)cc2-c2ccncc2)c1`: the growth was 6.89% (active). The value for `O=C(O)c1ccc(Nc2ncc3c(n2)-c2ccc(Cl)cc2C(c2c(F)cccc2F)=NC3)cc1` was 35%; that for `O=C(CCN1CCCC1)Nc1ccc2c(NCCc3ccccc3)c3ccccc3nc2c1` was -40.8% (active); that for `CN(C)c1ccc(/C=N/N=C(N)N)cc1` was 33%. `CCOC(=O)/C=C/c1c(C)[nH]c(=O)[nH]c1=O`: the growth was 72.8%. The value for `COc1ccc(Cn2cc(C(=O)N=Nc3c(O)[nH]c4c(Cl)cccc34)nn2)cc1` was 98.6%; that for `S=C(N/N=C/c1cc(Cl)cc(Cl)c1)NC12CC3CC(CC(C3)C1)C2` was 104%; that for `Cc1cc(SCc2ccccc2)nc(N)n1` was 110%. As for `O=C(/C=C\c1ccc(NCc2ccc(C(=O)O)cc2)cc1)CCl`, the growth is 76.7%. For `COc1cc(-c2ccc(N=Nc3c(O)c(C(=O)Nc4ccccc4OC)cc4ccccc34)c(OC)c2)ccc1N=Nc1c(O)c(C(=O)Nc2ccccc2OC)cc2ccccc12`, the growth is 95%. The value for `Fc1ccc2[nH]cc(-c3nc(-c4ccsc4)cs3)c2c1` was 69.6%.

Consider `CCOC(=O)c1c(C)nc2c(c1N)/C(=C/c1cccs1)C(=O)N2Cc1ccccc1`, for which the growth was 47.6%.

In the case of `O=C1C(Cl)=C(Nc2ccc3c(c2NC2=C(Cl)C(=O)c4ccccc4C2=O)C(=O)c2ccccc2C3=O)C(=O)c2ccccc21`, the growth is 5.98% (active). Consider `CCCCc1nc(Cl)c(C2CC(c3ccc(Cl)cc3)=NN2c2cc(Cl)cc(Cl)c2)[nH]1` (stereo not given), for which the growth is 88.3%. The value for `CCn1c2ccc(O)cc2c2c(C)c3c[n+](C)ccc3c(C)c21` was -31.2% (active).

Regarding `CC[C@H](Nc1nc(C)nc(N)c1C#N)c1nc2cccc(NCc3ccc(C(=O)NO)cc3)c2c(=O)n1-c1ccccc1`, the growth was -37.1% (active). For `CCCCc1nc2c(N)nc3ccccc3c2n1Cc1cccc(CN)c1`, the growth is 27.3%. Turning to `COc1cccc2c1C(=O)c1c(O)c3c(c(O)c1C2=O)C[C@@](O)(/C(C)=N/NC(=O)c1cccc([N+](=O)[O-])c1)C[C@@H]3OC1CC(N)C(O)C(C)O1` (stereo not given in full), the growth is -18.9% (active). The value for `C=CCC(OC(C)=O)c1ccc(C(C)C)cc1` (stereo not given) was 105%; that for `COc1ccc(C(c2cc(OC)c(OC)c(OC)c2)N2CCN(c3ccccc3)CC2)cc1` (stereo not given) was 77.2%.

Take `CC(=N\N=C(N)N)/C(=N/N=C(N)N)c1ccccc1`: the growth is 39.6%.

Regarding `COc1cc2c3c(n(C4CCNCC4)c(=O)c2cc1OC)-c1cc2c(cc1C3=O)OCO2`, the growth is -81% (active). The value for `Nc1nc2c(c(=O)[nH]1)C1(C(=O)Nc3ccccc31)c1c(nc(N)[nH]c1=O)N2` was 101%. As to `O=C1/C=C/[C@@H](O)[C@@H]2C[C@@H](O)C[C@H]2/C=C/CCC[C@H](CCc2cccc3ccccc23)O1`, the growth is -32.4% (active).

Take `COCCNCC(O)Cn1c2ccc(Cl)cc2c2cc(Cl)ccc21` (stereo not given): the growth was -43.9% (active). The value for `Cc1cc(NC(=O)Nc2cccc3ccccc23)no1` was 107%; that for `CC1CN(/N=C/c2ccc([N+](=O)[O-])o2)C(=N)O1` (stereo not given) was 89.6%; that for `COc1cccc(/C=C/C(=O)c2c(C)nc3ccccc3c2/C=C/c2ccc(C)cc2)c1OC` was 58.3%. The value for `Cc1noc(C)c1-c1ccc2nc(NC(=O)[C@H]3CCN(C#N)C3)cn2c1` was 57.3%. In the case of `CN(CCO)c1ccc(N2Cc3ccccc3OC3=C2C(=O)c2c(O)ccc(O)c2C3=O)cn1`, the growth is -64.7% (active). In the case of `CS(=O)CC(=N\O)/C(CS(C)=O)=N\O` (stereo not given), the growth is 104%. The value for `Cn1cc(-c2ncnc3ccc(-c4cnc(Cl)c(NS(C)(=O)=O)c4)cc23)c2ccccc21` was -1.16% (active).

The values above are taken from PubChem BioAssay (NCI).
